Holding throughout (assay): yeast three-hybrid, YBZ-1, SC-Leu-His + 0.5 mM 3-AT, 4 days
Conditions in all cases: tags: N-Gal4 AD-HA kept; label: inside an RPR1-promoter hybrid RNA with tandem MS2 sites; ssRNA

The target of assay [1] is PUM1 PUF domain R5-QRR (Homo sapiens, UniProt Q14671 828-1176, C1007Q;Q1011R). The method in brief:
(§1)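 Pumilio-1 PUF domain libraries, randomized (NNK) at the three base-contacting residues of each repeat, were co-expressed with matching RNA elements from a centromeric plasmid in strain YBZ-1 (LexA–MS2 coat fusion, HIS3 reporter). Transformants were plated on SC-Leu (input) and SC-Leu-His + 0.5 mM 3-AT (selection) for four days, and repeat regions were PCR-amplified and Illumina-sequenced. The interaction score is the log2 change in variant frequency from input to selection, with pseudocount 1 where absent.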

Assay [2] addresses PUM1 PUF domain R5-KNQ (Homo sapiens, UniProt Q14671 828-1176, C1007K;R1008N). The gist of the method:
as §1

For assay [3], the target named is PUM1 PUF domain R5-KQL (Homo sapiens, UniProt Q14671 828-1176, C1007K;R1008Q;Q1011L). The method in brief:
as §1

Assay [4] has as its target PUM1 PUF domain R5-RAP (Homo sapiens, UniProt Q14671 828-1176, C1007R;R1008A;Q1011P). The method in brief:
as §1

Assay [5] deals with PUM1 PUF domain R4-WAW (Homo sapiens, UniProt Q14671 828-1176, N971W;H972A;Q975W). The gist of the method:
as §1

Assay [6] has as its target PUM1 PUF domain R1-SWD (Homo sapiens, UniProt Q14671 828-1176, R864W;Q867D). The gist of the method:
as §1

In assay [7] the target is PUM1 PUF domain R1-RRV (Homo sapiens, UniProt Q14671 828-1176, S863R;Q867V). The method in brief:
as §1

The target in assay [8] is PUM1 PUF domain R1-VWR (Homo sapiens, UniProt Q14671 828-1176, S863V;R864W;Q867R). The method in brief: as §1
The target of assay [9] is PUM1 PUF domain R5-RKV (Homo sapiens, UniProt Q14671 828-1176, C1007R;R1008K;Q1011V). The method in brief:
as §1

Assay [10] concerns the target PUM1 PUF domain R7-VER (Homo sapiens, UniProt Q14671 828-1176, S1079V;N1080E;E1083R). The gist of the method: as §1
The target in assay [11] is PUM1 PUF domain R7-QCK (Homo sapiens, UniProt Q14671 828-1176, S1079Q;N1080C;E1083K). The gist of the method:
as §1

Assay [12] addresses PUM1 PUF domain R8-YFR (Homo sapiens, UniProt Q14671 828-1176, N1122Y;Y1123F;Q1126R). The gist of the method: as §1
In assay [13] the target is PUM1 PUF domain R8-KYA (Homo sapiens, UniProt Q14671 828-1176, N1122K;Q1126A). The method in brief:
as §1

In assay [14] the target is PUM1 PUF domain R8-CWR (Homo sapiens, UniProt Q14671 828-1176, N1122C;Y1123W;Q1126R). The method in brief:
as §1

The target of assay [15] is PUM1 PUF domain R8-KWR (Homo sapiens, UniProt Q14671 828-1176, N1122K;Y1123W;Q1126R). The method in brief:
as §1

We go through 8 sequences from PMC8384837, “Expanding the binding specificity for RNA recognition by a PUF domain”.

PUM1 PUF domain R5-KQL, sequence (Q14671 828-1176 C1007K/R1008Q/Q1011L): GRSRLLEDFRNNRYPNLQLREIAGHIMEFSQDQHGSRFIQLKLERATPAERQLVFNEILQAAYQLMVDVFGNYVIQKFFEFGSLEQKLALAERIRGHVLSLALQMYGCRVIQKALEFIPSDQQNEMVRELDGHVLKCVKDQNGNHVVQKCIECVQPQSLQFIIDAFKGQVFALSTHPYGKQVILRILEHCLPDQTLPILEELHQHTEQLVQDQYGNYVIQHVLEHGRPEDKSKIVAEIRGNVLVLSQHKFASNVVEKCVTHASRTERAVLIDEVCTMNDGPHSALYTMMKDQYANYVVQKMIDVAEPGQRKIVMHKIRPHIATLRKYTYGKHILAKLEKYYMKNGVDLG
PUM1 PUF domain R5-QRR, sequence (Q14671 828-1176 C1007Q/Q1011R): as the sequence (Q14671 828-1176 C1007K/R1008Q/Q1011L) above, with K180Q, Q181R, L184R counted along it
PUM1 PUF domain R4-WAW, sequence (Q14671 828-1176 N971W/H972A/Q975W): as the sequence (Q14671 828-1176 C1007K/R1008Q/Q1011L) above, with N144W, H145A, Q148W, K180C, Q181R, L184Q counted along it

For the sequence “GGCUAGAACUAGUGGAUCCCCCGGCGCCCGGCGGCUCGAGCCCGGGUAAGUGUUAAUAGUCUGCAUGCCGCCGGGCGCCAUGCCUGCAGGUCGACUCUAGAAAACAUG”, the binding signal was 4.36 log2 enrichment (interaction score) in assay [1], 4.28 log2 enrichment (interaction score) in assay [2], 3.92 log2 enrichment (interaction score) in [3] and 0.85 log2 enrichment (interaction score) in [4].
Consider “GGCUAGAACUAGUGGAUCCCCCGGCGCCCGGCGGCUCGAGCCCGGGUAAGUGUACAUAGUCUGCAUGCCGCCGGGCGCCAUGCCUGCAGGUCGACUCUAGAAAACAUG”, for which the binding signal in assay [5] was 2.47 log2 enrichment (interaction score).
Take “GGCUAGAACUAGUGGAUCCCCCGGCGCCCGGCGGCUCGAGCCCGGGUAAGUGUAAAUGGUCUGCAUGCCGCCGGGCGCCAUGCCUGCAGGUCGACUCUAGAAAACAUG”: the binding signal in assay [6] is 4.27 log2 enrichment (interaction score); in assay [7] it was 1.17 log2 enrichment (interaction score).
As for “GGCUAGAACUAGUGGAUCCCCCGGCGCCCGGCGGCUCGAGCCCGGGUAAGUGUAAAUUGUCUGCAUGCCGCCGGGCGCCAUGCCUGCAGGUCGACUCUAGAAAACAUG”, the binding signal in assay [8] is 2.37 log2 enrichment (interaction score); in assay [7], 3.36 log2 enrichment (interaction score).
For “GGCUAGAACUAGUGGAUCCCCCGGCGCCCGGCGGCUCGAGCCCGGGUAAGUGUCAAUAGUCUGCAUGCCGCCGGGCGCCAUGCCUGCAGGUCGACUCUAGAAAACAUG”, the binding signal in assay [1] is 6.46 log2 enrichment (interaction score); in assay [3], 5.23 log2 enrichment (interaction score); in assay [4], 4.21 log2 enrichment (interaction score); in assay [9], 2.43 log2 enrichment (interaction score).
For “GGCUAGAACUAGUGGAUCCCCCGGCGCCCGGCGGCUCGAGCCCGGGUAAGUUUAAAUAGUCUGCAUGCCGCCGGGCGCCAUGCCUGCAGGUCGACUCUAGAAAACAUG”, in [10], the binding signal was 3.22 log2 enrichment (interaction score).
On to “GGCUAGAACUAGUGGAUCCCCCGGCGCCCGGCGGCUCGAGCCCGGGUAAGUCUAAAUAGUCUGCAUGCCGCCGGGCGCCAUGCCUGCAGGUCGACUCUAGAAAACAUG”, for which the binding signal in [11] was 3.12 log2 enrichment (interaction score).
For “GGCUAGAACUAGUGGAUCCCCCGGCGCCCGGCGGCUCGAGCCCGGGUAAGCGUAAAUAGUCUGCAUGCCGCCGGGCGCCAUGCCUGCAGGUCGACUCUAGAAAACAUG”, the binding signal is 5.19 log2 enrichment (interaction score) in assay [12], 3.04 log2 enrichment (interaction score) in assay [13], 4.31 log2 enrichment (interaction score) in assay [14] and 6.68 log2 enrichment (interaction score) in assay [15].
